PMC10163288
Not all results are given here. No count for the full screen is at hand.

B1: il10ra_site1_normal_mot_HHH_b2_06090_af2_000000001_0001_1_19_H_._HHH_b1_07022_0001_0000500035_0000001_0 (protein)
chain: SSSSSQEVAELIIEAFRLLLRGDEEEVERLLEELKELAEELNDPALRRLVEILEEAIKAASSSSS
B2: il10ra_site1_sap_19_mot_HHH_b2_07521_000000141_0001_20_37_H_._HHH_b1_07537_af2_0001_0000400008_0000001_0_0001 (protein)
chain: SSSSSDEERLEELLEELKELLEEGDRERFLRVALEVLRLAFQSSDEEALQAVWRLVKKWGSSSSS
B3: il10ra_site1_normal_mot_HHH_b1_03094_000000294_0001_1_20_H_._HHH_b1_05478_af2_0001_0000100005_0000001_0 (protein)
chain: SSSSDEENQEALELSLEALRLALRGDPEKAREVLEEAFELAERANNERLLRIIEELLEALHSSSS
B4: il10ra_site1_normal_mot_HHH_b1_06789_af2_000000041_0001_1_20_H_._HHH_b1_02788_0001_0000100006_0000001_0 (protein)
chain: SSSSDLEEEIEEAIEEARENGDELIVQILEILLRQIRRDGSPNARWLVRQVIKALKNLLENSSSS
B5: il10ra_site1_sap_24_mot_HHH_b2_06857_af2_000000179_0001_42_54_H_._HHH_b1_04179_af2_0001_0000200006_0000001_1_0001 (protein)
chain: SSSSSDATRELYRLSKEAAELLAEGNPEEAQRVAEEAFELAEEAGNRVLLHAIEHLLRDISSSSS
B6: il10ra_site1_normal_mot_HHH_b2_07521_000000141_0001_20_37_H_._HHH_b1_01332_0001_0000100002_0000001_0_af2pred_0001 (protein)
chain: SSSSDEEEKRLRLALRLARFLIEQGDEEAARKLLEWIRELAKRANDEEALEEAQRLLEEVGSSSS
B7: il10ra_site1_normal_mot_HHH_b1_01879_000000050_0001_1_18_H_._HHH_b1_04021_0001_0000200009_0000001_0_af2pred_dldesign_0_af2pred (protein)
chain: SSSSSELDALLAALEAAVAAGDEAAVRELSVRVSRLALEANNKEVLKKVFDLMVDFYKKLSSSSS
B8: il10ra_site1_sap_20_mot_HHH_b1_05126_000000053_0001_38_52_H_._HHH_b2_05116_af2_0001_0000900047_0000001_0_0001 (protein)
chain: SSDEREELKEEVEEEVEKAVENKDPELVKEIIAKALMEAARLRDDQLSMAIIRIYARANQLLQSS
B9: il10ra_site1_normal_mot_HHH_b2_08144_af2_000000046_0001_38_52_H_._HHH_b1_00696_0001_0000600035_0000001_0 (protein)
chain: SSSSTEEIQRIMELLRRAAELLNEGNPEEAEKLIEEAEELVKEANDPLLEIQLRFLERDINSSSS
B10: il10ra_site1_sap_23_mot_HHH_b1_01233_000000085_0001_1_18_H_._HHH_b1_01214_0001_0000100002_0000001_0_0001 (protein)
chain: SSSSDEEHIEELARAVERQLEQLSKYDPRLLERLAEAARKALELWDEELAREIEELAKELLSSSS
B11: il10ra_site1_normal_mot_HHH_b2_00984_000000042_0001_1_20_H_._HHH_b2_02613_af2_0001_0000700025_0000001_0 (protein)
chain: SSSSSTEEEIEELIKKAEEAAENGDPRKAFELLAEASRYALELGDAELLQEIWELIKKLNSSSSS
B12: il10ra_site1_sap_23_mot_HHH_b1_03574_000000194_0001_1_18_H_._HHH_b1_05868_0001_0000200012_0000002_0_0001 (protein)
chain: SSSSSDRDELYELIEEALELLARGNPEEAERVLEEARELAEELGNRVFLVVIRFLLKDIKSSSSS
B13: il10ra_site1_normal_mot_HHH_b1_05056_000000217_0001_1_20_H_._HHH_b2_04285_0001_0000100002_0000001_0 (protein)
chain: SSSSDLEEEIERLEEELREARERGDKELALQLLLRLLRLAYETRDEELLRELWEIVRKLFSSSSS
B14: il10ra_site1_normal_mot_HHH_b1_04693_000000238_0001_19_36_H_._HHH_b2_06085_af2_0001_0000700026_0000002_0 (protein)
chain: SSSSSDQELYELIRELIELLLEGDEEEIERLEEEIEKLAKELNNRVLLFVARAARRLQEKSSSSS
B15: il10ra_site1_sap_20_mot_HHH_b1_08622_000000192_0001_23_40_H_._HHH_b2_06485_0001_0000100001_0000003_0_0001_af2pred_0001 (protein)
chain: SSSSSEFEEAIKAARESIEHALRLGDDEKVEQALRLLERLARDANDEEAEKFIEEVEELLSSSSS
B16: il10ra_site1_sap_11_mot_HHH_b1_00456_000000263_0001_1_17_H_._HHH_b2_06141_0001_0000200005_0000001_0_0001_af2pred_0001 (protein)
chain: SSSSDIAERLVELALEAARLAAERGDPEAVRRALEQAEHLAKLNNNPELEEEVKELEEELSSSSS
B17: il10ra_site1_sap_15_mot_HHH_b1_00814_af2_000000078_0001_43_57_H_._HHH_b2_00250_af2_0001_0000100010_0000001_0_0001_af2pred_0001 (protein)
chain: SSSSSRSAEEAIRRLLRAAKQLEDEERLKLAIRDALAAAEFLGNEELVEELRKILEELRSSSSSS
B18: il10ra_site1_sap_28_mot_HHH_b2_01776_000000118_0001_38_52_H_._HHH_b1_02755_0001_0000100001_0000001_0_0001_af2pred_0001 (protein)
chain: SSSSDEELLEHLLRALKQVVELGDEERAKLTIKFIKRLAELHNDEEVEKRLRELEELVEELSSSS
B19: il10ra_site1_normal_mot_HHH_b1_02809_af2_000000277_0001_40_57_H_._HHH_b1_00768_af2_0001_0000200008_0000001_0 (protein)
chain: SSSSSSDANETAARLIRAAYRGDEELFEELREELEELIERYGDPRLRLALQFAEALFRELSSSSS
B20: il10ra_site1_sap_22_mot_HHH_b1_00169_000000276_0001_1_18_H_._HHH_b1_00842_0001_0000200007_0000001_0_0001 (protein)
chain: SSSSDEEREELYEILEEVIKLASEGDEEEFEELVREAEELAKELGNWVVRHVLELLRRDLSSSSS
B21: il10ra_site1_normal_mot_HHH_b2_01397_000000078_0001_23_39_H_._HHH_b2_08075_0001_0000300026_0000002_0_af2pred_0001 (protein)
chain: SSSSDERVKLTLRFAEALAKHGDRRAVELLLRAARQLAERDGDEELEELIEEVEERVRELLSSSS
B22: il10ra_site1_normal_mot_HHH_b1_05357_000000034_0001_23_39_H_._HHH_b1_03625_af2_0001_0000700020_0000001_0 (protein)
chain: SSSSSDEKEVTHILIQAYAAANHGNPEEAEELLKEAKEIAEEINNERLKLSIEKVEEILRSSSSS
B23: il10ra_site1_sap_13_mot_HHH_b2_00943_af2_000000149_0001_1_17_H_._HHH_b1_02941_af2_0001_0000200003_0000001_0_0001 (protein)
chain: SSSSDVSREAYELSRRAAELHSEGNPEEARELLEEAEELLREAGDRVILHNVEYVLELLNSSSSS
B24: il10ra_site1_sap_14_mot_HHH_eva_0266_af2_000000000_0001_3_18_H_._HHH_b1_03321_0001_0000100001_0000001_0_0001 (protein)
chain: SSSSYEELKKLIERITRALREGNREEAQELIERVEELAEERNDWSARFVARVLQEALEANSSSSS
B25: il10ra_site1_normal_mot_HHH_b2_00475_000000107_0001_44_57_H_._HHH_b2_03520_0001_0000600038_0000001_0 (protein)
chain: SSSSDEEEVSHLLFRALELLFRGDKEEAEELVEEAKEIAEESNDPELQRYVEIAEHFVKAHSSSS
B26: il10ra_site1_normal_mot_HHH_b2_08186_000000021_0001_43_56_H_._HHH_b1_00125_0001_0000100002_0000001_0 (protein)
chain: SSSSSSDLEEEIEELLEELKQISDPERFAEVARRVLRLIYELGDEELLQELWEILKRLSSSSSSS
B27: il10ra_site1_normal_mot_HHH_b1_05670_000000169_0001_1_19_H_._HHH_b2_02857_0001_0000400035_0000001_1 (protein)
chain: SSSSDEDYRRAKELIELIVELLREGNPEEAKKVLEELRELAEENNNPVLEWSVRLLEEDINSSSS
B28: il10ra_site1_sap_27_mot_HHH_b1_05870_000000031_0001_1_20_H_._HHH_b2_06019_af2_0001_0000100004_0000001_0_0001 (protein)
chain: SSSSSDIEELLREAEELAEEGDPEEAARLLLEALKLIYERQDKELLQELWEVVRRVAEISSSSSS
B29: il10ra_site1_sap_19_mot_HHH_b2_03220_af2_000000223_0001_23_40_H_._HHH_b1_07213_0001_0000100001_0000001_0_0001 (protein)
chain: SSSSDEEQEELLRLLRKLVELLLRGDKEEAERLARELLELAEELNDEKVVHVVEDLEKTVSSSSS
B30: il10ra_site1_sap_24_mot_HHH_b2_00475_000000107_0001_44_57_H_._HHH_b1_04576_0001_0000500027_0000001_0_0001 (protein)
chain: DLLELAFELQRRQGTPPEDVIRALLYLAHAANDPERVELLEEVLKLLEDGDPERAEELLKEASKR
B31: il10ra_site1_sap_20_mot_HHH_b1_07100_000000193_0001_1_18_H_._HHH_b2_05849_0001_0000400035_0000001_0_0001_af2pred_0001 (protein)
chain: SSSSSERLELTIKFIEFLLEQGDPEAAKRLARAAAQIAKKDGDEELLRRIEELLEEAEELLSSSS
B32: il10ra_site1_normal_mot_1cde5897893f3d1588f92be3b001cdf2_0001_af2_000000130_0001_54_65_H_._HHH_b2_05871_0001_0000300015_0000001_1_af2pred_0001 (protein)
chain: SSSSSDEEVEERVEELLERLHHVDPKEAAQLLHEAARLAAELDNPELLELVFEAAEEVISSSSSS
B33: il10ra_site1_sap_30_mot_HHH_b1_02809_af2_000000277_0001_40_57_H_._HHH_b1_05733_0001_0000200016_0000002_0_0001 (protein)
chain: SSSSSEASRRIYELLRRIVELHHEGNPEEARELIEEAKELAEEAGDRVLLWVIEWLERLVNSSSS
B34: il10ra_site1_sap_21_mot_HHH_b1_04771_000000013_0001_40_56_H_._HHH_b1_05247_0001_0000500023_0000001_0_0001 (protein)
chain: SSSSDQEEELVRAAIRLIEQLIKNGNPEAARMILWAAEKLAKEINNPELLEELEELKELLNSSSS
B35: il10ra_site1_normal_mot_a6c796b944619e241e020fd597ddb6da_0001_af2_000000092_0001_15_31_H_._HHH_b2_01778_af2_0001_0000100002_0000002_0_af2pred_0001 (protein)
chain: SSSSSSSEEEQEVHALIFFARISDNEDAAKISLELAKKIAEEINNEELREEIEELEKELSSSSSS
B36: il10ra_site1_normal_mot_HHH_b2_01705_af2_000000069_0001_44_57_H_._HHH_b1_04218_af2_0001_0000400020_0000001_0 (protein)
chain: SSSSSSDSEELLEEAEELLKEIKDPEERTEVYRKFAEELVELGDREAIERLSELFIRASSSSSSS
B37: il10ra_site1_sap_19_mot_HHH_b1_00992_000000182_0001_23_40_H_._HHH_b1_02574_0001_0000200023_0000001_0_0001 (protein)
chain: SSSSDEEEELVRAALRLAEQAYENGDPEAAKRLLWAAEFLAREIGDEELEELVERVEEKISSSSS

target: il10ra, Q13651; assay: yeast display titration
Sequence (Q13651 whole entry): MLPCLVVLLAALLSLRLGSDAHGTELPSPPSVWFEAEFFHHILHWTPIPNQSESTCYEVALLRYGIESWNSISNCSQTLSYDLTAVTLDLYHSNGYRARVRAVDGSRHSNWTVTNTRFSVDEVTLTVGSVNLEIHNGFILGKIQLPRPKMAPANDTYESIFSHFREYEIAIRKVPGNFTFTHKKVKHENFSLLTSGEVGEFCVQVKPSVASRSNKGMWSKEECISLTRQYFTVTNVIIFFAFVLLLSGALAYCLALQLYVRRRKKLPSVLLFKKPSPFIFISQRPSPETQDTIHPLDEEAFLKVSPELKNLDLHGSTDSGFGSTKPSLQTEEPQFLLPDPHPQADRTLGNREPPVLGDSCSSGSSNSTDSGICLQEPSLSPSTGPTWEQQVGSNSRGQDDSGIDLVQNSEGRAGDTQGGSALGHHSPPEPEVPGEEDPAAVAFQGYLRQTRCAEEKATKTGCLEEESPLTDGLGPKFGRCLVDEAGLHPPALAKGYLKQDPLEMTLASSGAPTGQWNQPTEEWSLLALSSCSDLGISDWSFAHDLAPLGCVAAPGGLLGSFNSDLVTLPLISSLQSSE

Apparent Kd, inactive:
B1 no binding seen, B2 no binding seen, B3 no binding seen, B4 no binding seen, B5 no binding seen, B6 no binding seen, B7 no binding seen, B8 no binding seen, B9 no binding seen, B10 no binding seen, B11 no binding seen, B12 no binding seen, B13 no binding seen, B14 no binding seen, B15 no binding seen, B16 no binding seen, B17 no binding seen, B18 no binding seen, B19 no binding seen, B20 no binding seen, B21 no binding seen, B22 no binding seen, B23 no binding seen, B24 no binding seen, B25 no binding seen, B26 no binding seen, B27 no binding seen, B28 no binding seen, B29 no binding seen, B30 no binding seen, B31 no binding seen, B32 no binding seen, B33 no binding seen, B34 no binding seen, B35 no binding seen, B36 no binding seen, B37 no binding seen
